Screening data from PubChem BioAssay.
Most compounds without a hit are left out; they make up all but 4.1% or so of the library.
CSC inhib – cancer stem cell inhibition; inhibition, % at 7.5 µM; AID 2717; hit rate 1.1% among 300,000; cancer stem cell-like cells viability, luminescence; in the data active = inhibition above about 75%; tested in HMLE shEcad cells
A1 inh – inhibitors of the anti-apoptotic protein A1, read as caspase activation | MEF A1-2A-BIM cells, Caspase-Glo 3/7 luminescence, 3 h; percent of clofoctol response, vehicle zero | AID 2462 | hit rate 0.066% among 330,000 | caspase activation, % (concentration not given with the values);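 active = over half of replicate activation scores above 10%, or exactly half above 10 with the replicate mean above 10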
Mdm2 MdmX PPI – inhibitors of human Mdm2/MdmX interaction; O15151+Q00987; SaOS-2 split-luciferase Mdm2/MdmX complementation, luminescence; inhibition, % at 8 µM; hit rate 3% among 330,000; AID 485346;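 active = inhibition of at least 50% at 8 µM in the primary screen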
Target sequence (O15151 whole entry, looked up): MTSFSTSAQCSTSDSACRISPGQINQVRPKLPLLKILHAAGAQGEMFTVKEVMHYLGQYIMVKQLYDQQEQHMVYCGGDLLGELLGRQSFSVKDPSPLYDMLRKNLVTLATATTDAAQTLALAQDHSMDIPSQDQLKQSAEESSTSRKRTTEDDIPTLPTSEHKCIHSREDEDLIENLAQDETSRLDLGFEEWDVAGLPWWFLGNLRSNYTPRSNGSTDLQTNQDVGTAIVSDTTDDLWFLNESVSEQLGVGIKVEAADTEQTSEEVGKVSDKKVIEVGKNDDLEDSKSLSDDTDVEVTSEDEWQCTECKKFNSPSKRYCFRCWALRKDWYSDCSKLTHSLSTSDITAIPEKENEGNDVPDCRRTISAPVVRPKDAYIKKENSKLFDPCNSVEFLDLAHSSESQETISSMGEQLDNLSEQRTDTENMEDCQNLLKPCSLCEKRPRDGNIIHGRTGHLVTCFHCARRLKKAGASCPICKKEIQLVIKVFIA
Target sequence (Q00987 whole entry, looked up): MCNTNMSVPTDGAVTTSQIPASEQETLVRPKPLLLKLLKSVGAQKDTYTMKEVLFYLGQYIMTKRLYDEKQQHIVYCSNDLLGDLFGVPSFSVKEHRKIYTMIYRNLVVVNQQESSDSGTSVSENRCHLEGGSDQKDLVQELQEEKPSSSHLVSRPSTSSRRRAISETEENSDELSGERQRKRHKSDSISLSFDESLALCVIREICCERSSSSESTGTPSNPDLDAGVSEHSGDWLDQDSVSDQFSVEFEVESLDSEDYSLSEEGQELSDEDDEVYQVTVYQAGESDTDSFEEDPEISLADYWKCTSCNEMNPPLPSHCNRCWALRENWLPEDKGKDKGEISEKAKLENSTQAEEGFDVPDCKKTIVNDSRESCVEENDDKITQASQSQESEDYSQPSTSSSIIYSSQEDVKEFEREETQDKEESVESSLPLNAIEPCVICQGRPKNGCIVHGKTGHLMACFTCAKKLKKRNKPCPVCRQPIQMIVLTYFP
Beta cell apopt – beta cell apoptosis inhibition | hit rate 0.8% among 300,000 | protection from apoptosis, % (concentration not given with the values) | INS-1E cytokine-induced death, ATP luminescence, 48 h; percent of positive-control rescue, neutral wells zero;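 active = Every replicate reaches about 75%, or at least half do and their mean reaches it too, limit read from the data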;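 note: 0% = cytokine-treated negative control wells and 100% = positive control rescue; higher means more ATP so stronger rescue from cytokine killing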
aSyn 5UTR inh – 5' untranslated region of α-synuclein, MLPCN primary screen; alpha-synuclein 5'UTR reporter, inhibitor activity; inhibition, % (tested at 7.5 µM); hit rate 0.82% among 300,000; AID 1813; in the data active = inhibition above about 60%;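 note: H4 neuroglioblastoma cells stably carrying SNCA 5'UTR luciferase fusion; 0% = DMSO wells and 100% = positive control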
Mdm2-MdmX conf – confirmation of human Mdm2/MdmX interaction inhibitors; shares compounds with Mdm2 MdmX PPI; inhibition, % at 8 µM; Mdm2-MdmX binding, luminescent assay; AID 489028; hit rate 55% among 10,000; in the data active = inhibition above about 40%
Full FLuc ctr – counter-screen for Mdm2/MdmX inhibitors: full-length luciferase. shares compounds with Mdm2 MdmX PPI. SaOS-2 full-length luciferase counterscreen, luminescence. inhibition, % at 8 µM. hit rate 77% among 6,200. AID 504607;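 active = mean inhibition at 8 µM reaching about 37%, which flags the compound as non-specific, limit read from the data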;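 note: p53-null SaOS-2 cells with luciferase driven by a doxycycline-inducible promoter; compound on cells about two nights before reading with doxycycline added after day one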
* hit, by the source's call.

Results for COc1ccccc1CNC(=O)CN1C(=O)NC2(CCCC2)C1=O ?
CSC inhib: -13.0; A1 inh: -0.1; Mdm2 MdmX PPI: -11.2; Beta cell apopt: -0.4

How did O=C(NN=C(c1ccccc1)c1ccccn1)c1ccccc1 do in these assays?
CSC inhib: 56.8; A1 inh: -0.2; Mdm2 MdmX PPI: 91.2*; Beta cell apopt: 102.5*; Mdm2-MdmX conf: 58.0*; Full FLuc ctr: 27.4

How did CC(C)c1nnc(NC(=O)c2ccc3c(c2)OCO3)s1 do in these assays?
CSC inhib: 2.5; A1 inh: -6.4; Mdm2 MdmX PPI: -5.2; aSyn 5UTR inh: inconclusive

What do the screens show for `Cc1cccc(-c2nnc(SC(C)C(=O)N3CCOCC3)o2)c1` (stereo not given)?
CSC inhib: 13.3; A1 inh: 0.4; Mdm2 MdmX PPI: 16.4; Beta cell apopt: -4.2; aSyn 5UTR inh: -19.5

What do the screens show for `CCOC(=O)c1c(-c2ccc(-c3ccccc3)cc2)csc1NC(=O)CNCCN(C)C`?
CSC inhib: 99.0*; A1 inh: 0.1; Mdm2 MdmX PPI: 82.8*; Beta cell apopt: 55.2; aSyn 5UTR inh: 100.6*; Mdm2-MdmX conf: 53.3*; Full FLuc ctr: 60.8*

What do the screens show for `CCCC[n+]1ccn(C2=C([O-])c3ccccc3C(=O)/C2=N\S(=O)(=O)c2ccccc2)c1`?
CSC inhib: 20.1; A1 inh: -1.2; Mdm2 MdmX PPI: 41.1; Beta cell apopt: 45.5; aSyn 5UTR inh: 54.6

How did CCN(C(=O)COC(=O)c1c2c(nc3ccccc13)/C(=C/c1ccccc1)CC(C)C2)C1CCS(=O)(=O)C1 (stereo not given) do in these assays?
CSC inhib: 0.7; A1 inh: 0.7; Mdm2 MdmX PPI: 52.5*; Beta cell apopt: -3.2; aSyn 5UTR inh: 27.1; Mdm2-MdmX conf: 51.9*; Full FLuc ctr: 54.8*

How did O=[N+]([O-])c1ccc(Sc2nnnn2-c2ccccc2)c(Cl)c1 do in these assays?
CSC inhib: 63.7; A1 inh: -0.6; Mdm2 MdmX PPI: 48.9; Beta cell apopt: 24.3; aSyn 5UTR inh: -28.4

What do the screens show for `COc1ccc(C2=CC(c3ccc(F)cc3)n3nnnc3N2)cc1` (stereo not given)?
CSC inhib: -5.4; A1 inh: -0.1; Mdm2 MdmX PPI: 3.5; Beta cell apopt: -1.6; aSyn 5UTR inh: -130.2

Results for CC1(C)c2[nH]c3ccccc3c2C[C@@H]2C(=O)N(Cc3ccccc3)C(=O)N21 ?
CSC inhib: -8.8; A1 inh: -0.6; Mdm2 MdmX PPI: -21.5; Beta cell apopt: -3.9; aSyn 5UTR inh: 5.5

What do the screens show for `COc1ccc(C(=O)Nc2ccccc2C(=O)NCc2cccnc2)cc1`?
CSC inhib: 0.9; A1 inh: 0.6; Mdm2 MdmX PPI: 27.1; Beta cell apopt: -5.0; aSyn 5UTR inh: -19.1

What do the screens show for `COC(=O)Nc1ccc(S(=O)(=O)N2c3ccccc3CCC2C)cc1` (stereo not given)?
CSC inhib: 144.7*; A1 inh: 1.2; Mdm2 MdmX PPI: 58.3*; Beta cell apopt: 10.0; aSyn 5UTR inh: 27.2; Mdm2-MdmX conf: 62.8*; Full FLuc ctr: 59.7*

Results for OCCN1CCN(Cc2cc(Cl)c3cccnc3c2O)CC1 ?
CSC inhib: 22.5; A1 inh: 0.5; Mdm2 MdmX PPI: 44.3; Beta cell apopt: 2.6; aSyn 5UTR inh: 20.5

What do the screens show for `CSCCC1NC(=O)N(CC(=O)Nc2ccc3c(c2)OCCO3)C1=O` (stereo not given)?
CSC inhib: -7.6; A1 inh: 0.3; Mdm2 MdmX PPI: -10.7; Beta cell apopt: 3.5

What do the screens show for `O=C(NC1CCCCC1)C1CCCN1S(=O)(=O)c1ccc(Cl)cc1` (stereo not given)?
CSC inhib: 3.0; A1 inh: -0.1; Mdm2 MdmX PPI: -14.2; Beta cell apopt: -7.0; aSyn 5UTR inh: 10.9

How did COc1ccc(Cl)cc1NC(=O)CN1CCN(S(=O)(=O)N2CCCCC2)CC1 do in these assays?
CSC inhib: 1.6; A1 inh: 0.0; Mdm2 MdmX PPI: 26.0; Beta cell apopt: 13.5; aSyn 5UTR inh: 6.6

Results for Cc1cccc(C)c1NS(=O)(=O)c1ccc(-c2cnc(C3CC3)o2)cc1 ?
Mdm2 MdmX PPI: 81.6*; aSyn 5UTR inh: 102.7*; Mdm2-MdmX conf: 53.4*; Full FLuc ctr: 92.9*
